Screening results as filed in PubChem.
Smad3 FoxH1 inh: inhibitors of human Smad3 transcription factor binding. 88,000 compounds, 0.29% hits. inhibition, % at 25 µM. TR-FRET Smad3/Dy647-FoxH1 peptide binding, europium anti-His. P84022;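 active = compounds that reduce the energy-transfer binding signal between the protein and its labelled peptide by more than half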;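 also: 0% = Smad3 plus labelled peptide maximal FRET and 100% = peptide-only background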
MRP reversal: reverses drug resistance mediated by MRP; H69AR cells + 2 uM doxorubicin, CellTiter-Glo, 72 h; differential viability (reversal), % at 10 µM; 85,000 compounds, 0.04% hits; AID 602;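 active = viability drop by adding the cancer drug above about 55%, with treated viability meeting a 40% cutoff, limit read from the data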;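 also: viability without doxorubicin minus viability with 2 µM doxorubicin for each compound; larger differential means the compound sensitizes cells more to doxorubicin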
MRP1 act: activators of MRP-1 | H69AR cells + doxorubicin, viability rescue, CellTiter-Glo | viability increase, % at 10 µM | 140,000 compounds, 0.61% hits | AID 799;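 active = viability gain under doxorubicin at or above a set limit, the compound median plus 3 SD, cut at about 4.7% in these data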;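 also: MRP-1 overexpressing cells given doxorubicin 25 µM after compound pretreatment; 18-22 h compound pretreatment then 72 h with doxorubicin before readout; 0% = doxorubicin-only wells and 100% = vehicle-treated cells without doxorubicin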
ERb SRC1 inh: blocks coactivator binding to human estrogen receptor beta | Q92731 | TR-FRET ER-beta LBD / SRC1-Cy5 peptide binding; receptor agonist-loaded with 1 µM estradiol | inhibition, % at 25.6 µM | 86,000 compounds, 1.3% hits | AID 633;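 active = compounds whose percent inhibition of the receptor-coactivator binding signal exceeds about 50% in the single-dose screen, limit read from the data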;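 also: 0% = receptor plus peptide wells without compound and 100% = peptide-only wells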
Target sequence (Q92731 whole entry, looked up, the tested form may be a part): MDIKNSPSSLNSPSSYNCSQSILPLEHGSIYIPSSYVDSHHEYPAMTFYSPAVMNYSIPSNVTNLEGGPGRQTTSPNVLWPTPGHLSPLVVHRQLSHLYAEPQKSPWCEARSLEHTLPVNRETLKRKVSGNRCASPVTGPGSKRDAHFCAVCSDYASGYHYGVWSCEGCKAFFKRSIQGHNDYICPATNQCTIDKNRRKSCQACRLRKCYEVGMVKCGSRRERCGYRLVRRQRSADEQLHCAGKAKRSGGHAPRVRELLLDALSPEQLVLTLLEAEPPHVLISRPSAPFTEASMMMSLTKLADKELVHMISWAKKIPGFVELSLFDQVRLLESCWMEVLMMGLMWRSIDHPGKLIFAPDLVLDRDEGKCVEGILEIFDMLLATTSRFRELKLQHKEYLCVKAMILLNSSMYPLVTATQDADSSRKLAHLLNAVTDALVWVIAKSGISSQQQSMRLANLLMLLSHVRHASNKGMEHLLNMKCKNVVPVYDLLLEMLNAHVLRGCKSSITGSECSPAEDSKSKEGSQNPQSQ
ERa SRC1 pot: enhances coactivator binding to human estrogen receptor alpha; TR-FRET ERalpha-LBD/SRC-Cy5 coactivator binding, 2 h; 100 = basal binding, no effect; coactivator binding (% of control), % at 25.6 µM; 86,000 compounds, 1.3% hits; in the data active = activity above about 200%;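 also: binding measured in presence of low estradiol as agonist stimulus; 0% = peptide alone without receptor and 100% = receptor with peptide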
ERa coact inh: ER-alpha (human) coactivator binding inhibition. TR-FRET ER-alpha LBD / SRC-1 peptide, estradiol-bound. 86,000 compounds, 1.7% hits. inhibition, % at 25.6 µM. P03372; in the data active = inhibition above about 50%;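 also: 0% = receptor plus peptide control and 100% = peptide only without receptor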
* = called active by the depositor; . = no result given; [ ] = another dose, or the depositor's remark. Shown are actives, neighbours in structure and some others; about 2.8% of the full set was active somewhere.

SMILES	Smad3 FoxH1 inh	MRP reversal	MRP1 act	ERb SRC1 inh	ERa SRC1 pot	ERa coact inh
c1ccc(CN2COc3c(ccc4c5c(ccc34)CN(Cc3ccccc3)CO5)C2)cc1	47	.	.	.	.	.
CCn1c(C)c(C)c2cc(C(=O)Nc3cccc(Cl)c3)ccc21	.	.	6.5*	.	.	.
O=C(O)CCCSc1ccccc1	-4	.	.	.	.	.
COc1cc2c(=O)n(CC3CCCO3)c(=O)n(CC(=O)Nc3cccc(Cl)c3)c2cc1OC (stereo not given)	83*[fluorescence artefact?]	-2	-1	-1	110	3
CN1CCN(C(=S)SCC(=O)Nc2nc(-c3ccccc3)c(-c3ccccc3)o2)CC1	.	.	-1	.	.	.
CCOC(=O)N1CCN(S(=O)(=O)c2ccc(C(=O)Nc3nc4ccccc4s3)cc2)CC1	-13	2	-2	30	280*[fluorescence artefact?]	42
COc1cccc2c1OC1(C)CC2NC(=O)N1c1cccc(C(=O)Nc2ccc3c(c2)OCCO3)c1 (stereo not given)	6	18	-3	12	102	0
C/C(=N\NC(=O)c1ccncc1)c1ccccc1Cl	-7	.	.	.	.	.
CCOC(=O)C1=C(N)n2c(s/c(=C\c3cccnc3)c2=O)=C(C(=O)OCC)C1c1cccnc1 (stereo not given)	-7	-25	.	9	119	0
CN(c1ccc(C(=O)NCc2ccc3c(c2)OCO3)cc1)S(C)(=O)=O	3	5	-1	81*[fluorescence artefact?]	101	-2
COCCCNC(=O)CS(=O)(=O)Cc1nc(-c2ccccc2C)oc1C	.	.	-3	.	.	.
CNc1sc(C(=O)c2cccs2)c(N)c1-c1nc2ccccc2s1	3	-14	9.0*	34	73	28
Cc1cc(N2CCN(C(=O)c3ccco3)CC2)n2nc(-c3cccc(Cl)c3)cc2n1	-2	2	-2	57*[fluorescence artefact?]	107	29
N#Cc1c(OCC(=O)c2ccccc2)nc2c(c1-c1ccco1)CCc1ccccc1-2	-10	-14	-4	13	230*	15
COc1cc2nncc(SCc3ccc(Cl)c(Cl)c3)c2cc1OC	-16	.	.	.	.	.
COc1ccc(C(N)CCc2ccc(C)o2)cc1 (stereo not given)	4	-2	-2	74*	19	95*[fluorescence artefact?]
c1cc(CNc2ccc(N3CCOCC3)cc2)ccn1	2	11	-1	26	90	17
CN(C)c1ccc(N=Cc2ccco2)cc1	21	-10	0	70*	66	29
CN1CCN(S(=O)(=O)c2ccc(Sc3nnc(-c4cccs4)n3-c3ccccc3)nc2)CC1	5	2	0	-6	97	7
CC1(C)N=C(N)N=C(N)N1c1cccc(OCc2cccc(N)c2)c1	11	.	.	.	.	.
CCOc1ccc(/C=c2\sc3nc(-c4ccco4)nn3c2=O)cc1OCC	12	10	-1	25	101	55*
CC(=O)Nc1ccc(Oc2ccc3nc(C)[nH]c3c2)cc1	7	19	0	15	101	2
Cc1oc(-c2ccccc2F)nc1CS(=O)(=O)CC(=O)NCc1ccco1	78*	5	-3	91*[fluorescence artefact?]	22	91*[fluorescence artefact?]
CCOC(=O)Cc1csc(NC(=O)CCCCCN2C(=O)c3cccc4cccc(c34)C2=O)n1	-6	-14	.	58*[fluorescence artefact?]	127	69*[fluorescence artefact?]
O=C(CSc1nc2cc(Cl)ccc2s1)NC(=O)NCc1ccco1	0	7	-2	43	77	57*
SMILES	Smad3 FoxH1 inh	MRP reversal	MRP1 act	ERb SRC1 inh	ERa SRC1 pot	ERa coact inh
O=[N+]([O-])c1cccc(/C=N/Nc2ccc3ccccc3n2)c1O	4	.	.	.	.	.
Cc1cc(C(=O)N/N=C/c2cc(Br)ccc2OC(=O)c2ccccc2)n[nH]1	.	.	9.4*	.	.	.
O=C(Cc1cnn(-c2ccccc2)c1)c1ccc(O)c(O)c1O	-7	-4	-3	85*[fluorescence artefact?]	56	78*[fluorescence artefact?]
Cc1sc(NC(=O)CSc2nnc(-c3ccc(F)cc3)o2)c(C#N)c1C	6	-18	0	20	101	52*
Cc1cc(NC(=O)CCN2C(=O)c3ccccc3C2=O)no1	1	-5	-1	4	87	0
C=CCSc1nc2ccccc2c(=O)n1Cc1ccco1	-5	.	.	.	.	.
COCCNC(=O)C(c1ccc(C)o1)N(C(=O)c1snc(C(N)=O)c1N)c1cc(C)cc(C)c1 (stereo not given)	7	-6	-5	99*[fluorescence artefact?]	96	4
